S2 tox: cell viability loss in ATXN counter-screen; S2 cells (HEK-293 line with an ATXN2-luciferase reporter) viability, CellTiter-Fluor protease fluorescence, 24 h; Potency, µM (doses to about 56.7 µM), usual class: cytotoxic; 400,000 tested, 0.49% active; further: potency means the concentration at half of the fitted maximal effect; nearly all actives have a fitted effect of over 40% in size
a7 integrin act: integrin-mediated muscular dystrophy alleviation activation. alpha7betagal myoblasts, beta-gal FDG fluorescence, 48 h. 350,000 tested, 0.064% active. Potency, µM (series often up to 38.3 µM), without a hit: at the top dose activation, usual class: activators;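 further: potency means the concentration at half of the fitted maximal effect; 100% = response of the positive control SU9516; nearly all actives have a fitted effect of over 60% in size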
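Alpha7betagal+/- myoblasts (passage 13) were plated 16-24 hr, then exposed to compounds (1:260 dilution of DMSO stock) for 48 hours at 37C. After MPER lysis, β-galactosidase reporter activity was read as FDG fluorescence (ex 480/em 540) after 30 minutes.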
DRD3 agonist: agonists of human D3 dopamine receptor; P35462; D3R DiscoveRx beta-arrestin cells, luminescence, 90 min; max activation, %; 410,000 tested, 0.58% active; in the data active means max activation above about 30%; further: 0% is about no effect
Target sequence (P35462 whole entry, looked up): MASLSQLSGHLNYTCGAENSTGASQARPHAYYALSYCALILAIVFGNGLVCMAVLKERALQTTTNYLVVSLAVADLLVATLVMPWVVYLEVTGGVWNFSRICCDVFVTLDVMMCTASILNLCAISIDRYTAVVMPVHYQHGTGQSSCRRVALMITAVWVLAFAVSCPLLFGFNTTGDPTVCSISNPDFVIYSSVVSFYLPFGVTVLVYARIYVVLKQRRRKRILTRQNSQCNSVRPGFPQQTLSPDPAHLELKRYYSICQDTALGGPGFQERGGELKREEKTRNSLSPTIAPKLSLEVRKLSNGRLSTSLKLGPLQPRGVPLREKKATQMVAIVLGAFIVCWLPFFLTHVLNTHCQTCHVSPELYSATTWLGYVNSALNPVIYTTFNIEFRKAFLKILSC
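Agonist mode: compounds and dopamine controls were applied to plated cells for 90 min at 37 degrees C after an overnight attachment at 1500 cells/well. Luminescent read-out followed 30 - 60 minutes at room temperature with DiscoveRx detection reagent.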
IL-1B inflam inh: blocks inflammasome-driven IL-1 beta release. THP-1 LPS/ATP IL-1B secretion, AlphaLISA, 16 h; active compounds read low. activity change, % at 57.5 µM. 360,000 tested, 4.7% active; in the data active means activity change below about -50%; inconclusive means mostly about -30% to -49%; further: on the % scale 0 is the no-effect control and ±100 the full control effect
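Secreted IL-1B measured by AlphaLISA bead assay after 16 h compound exposure of THP-1 cells; compounds (final up to 57.5 uM) added 1 h before LPS (250 ng/mL) and ATP (1.25 mM) stimulation; lower signal means less secretion.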
ATXN2 expr inh: ATXN2 expression inhibition; 360,000 tested, 0.72% active; Potency, µM (highest dose often 57 µM), without a hit: top-dose activity change, negative = inhibition, most hits filed as inhibitors; HEK-293 ATXN2-luciferase reporter, luminescence, 24 h; further: potency means the concentration at half of the fitted maximal effect; on the % scale 0 is the no-effect control and ±100 the full control effect; nearly all actives have a fitted effect of over 55% in size
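qHTS (up to 57 uM final) was run with 24 h compound exposure of reporter cells at 37 °C. Each well was multiplexed: SteadyGlo luminescence measured ATXN2-luciferase expression after a fluorogenic Gly-Phe-AFC viability readout (25 uM final).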
DRD3 antagonist: antagonists of human D3 dopamine receptor; P35462; D3R cells, DiscoveRx beta-arrestin luminescence, antagonist mode; active compounds read low; max response, negative = inhibition, %; 360,000 tested, 2.5% active; AID 652054; in the data active means max response below about -50%; inconclusive means no clear call, values can overlap the other calls; further: on the % scale 0 is the no-effect control and ±100 the full control effect
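Cells plated overnight at 1500 cells/well, then exposed to library compounds with dopamine controls for 90 minutes at 37 degrees C. DiscoveRx reagent added for 30–60 minutes at room temperature; luminescence read, quantitative HTS format.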
An asterisk follows results filed as active; i = inactive; ? = inconclusive; . = not tested or not shown; [ ] = dose if it differs, or a comment. The list is not random: actives were taken first. Their share in the collection is about 7%. Unless noted, the call rests on the fitted dose curve; in most records, active means well fitted curve in the direction sought with a large enough effect; inconclusive means small, poorly fitted or top-dose-only effect, or another doubt; inactive means no such curve, though single readings can be large; an effect the other way counts as inactive or inconclusive.

SMILES	S2 tox	a7 integrin act	DRD3 agonist	IL-1B inflam inh	ATXN2 expr inh	DRD3 antagonist
C[C@@H](C(=O)NCCc1c[nH]c2ccccc12)[C@H]1C[C@]1(C)[C@H](NC(=O)OCc1ccccc1)c1ccccc1	?	-15%	-1	-23	?	-29
O=C(/C=C/NNC(=O)c1ccccc1)c1ccc(Br)cc1	i	-6%	-14	81	?	-77*
CCCCCc1nn2cc(-c3ccccc3)nc2s1	i	.	37*	.	22%	.
Cn1ncc(C(N)=O)c1NC(=S)NC(=O)c1ccc(Br)o1	i	1%	-2	4	.	-8
Cc1cc(NC(=O)c2ccc(Cl)cc2Cl)no1	i	1.4µM*	2	?	-1%	-8
CCN1C(=O)[C@H]2[C@@H](c3ccc(-c4ccccc4)cc3)N[C@@](Cc3ccccc3)(C(=O)OC)[C@H]2C1=O	i	28%	-11	-53*	-1%	0
Cn1cnc(S(=O)(=O)N2CCC(C(=O)Nc3ccc(C#N)cc3)CC2)c1	.	.	-12	.	.	.
Cc1ccc(/C=C2\SC(=S)N(CCC(=O)NCCCN3CCOCC3)C2=O)cc1	?	-10%	-5	-25	80%	0
CSc1cccc(NC(=S)N2CCC(N(C)C3CCCCCC3)CC2)c1	i	-58%	-8	-62*	-16%	9
O=C(NCc1ccccc1)C1CCN(S(=O)(=O)Cc2ccccc2)CC1	i	.	3	.	-5%	.
CCN(CC)Cc1csc(C(N)=O)c1	i	8%	5	41	-1%	-53*
Cc1onc(-c2ccccc2Cl)c1C(=O)NCc1ccccn1	i	2%[7.66 µM]	2	34	1%	-58*
CCOC(=O)c1c(NC(=O)c2cc(=O)c3cc(C)ccc3o2)sc2c1CCCC2	i	.	8	.	3%	.
C[C@]12CC[C@H]3[C@@H](CCC4=CC(=O)CC[C@@]43C)[C@@H]1CC[C@@H]2C(=O)CO	i	.	-91	-13	-6%	-88*
OC(COc1ccc(OCC(O)CN2CCCCC2)cc1)CN1CCCCC1 (centres undefined)	?	-17%	-4	?	.	-1
Clc1ccc(CNc2ncnc3[nH]ncc23)c(Cl)c1	i	22%	7	-54*	0%	16
Cc1ccc(C(=O)c2c(NC(=O)CSc3nnc(N)s3)sc3c2CCCC3)cc1	i	-13%	5	-72*	-15%	20
CC(C)NC(=O)c1cc(C2CCCCN2C(=O)OCCF)on1 (centres undefined)	i	.	8	-67*	6%	42
O=C(CN1CCc2ccccc2C1)Nc1ccc(Br)cc1	.	4%	-3	4	.	-52*
Cc1ccc(S(=O)(=O)/N=C2\C(=O)c3ccccc3C([O-])=C2n2cc[n+](CCC(C)C)c2)cc1	i	-68%	12	44	?	-76*
c1ccc(N2CCN(c3nnc(Cc4cccnc4)c4ccccc34)CC2)nc1	i	-2%	42*	?	-8%	7
C#Cc1ccc(NC(=O)C2(C)CCN2C(=O)C2(c3ccccc3)CCCC2)cc1 (centres undefined)	i	.	4	?	-25%	13
Cc1ccc(NC(=O)c2ccc(CN3CCc4ccccc4C3)cc2)cc1	i	8%	-11	?	8%	-85*
CC1=NNC(=O)/C1=C\c1cn(-c2ccccc2)nc1-c1ccc(F)cc1	.	-77%	-3	-100*	7.5µM*	-69*
Cc1cc(NC(=O)C2CCCCC2)ncc1NC(=O)c1ccccn1	i	-18%	-14	-51*	13%	5
SMILES	S2 tox	a7 integrin act	DRD3 agonist	IL-1B inflam inh	ATXN2 expr inh	DRD3 antagonist
CC1CCCC(NC(=O)C2N(CCCN3CCCC3)C(=O)C3C(C(=O)Nc4cccc(Cl)c4)C4C=CC32O4)C1C (centres undefined)	?	-70%	-9	-57*	4%	?
COCCNc1ncnc2c1ncn2[C@H]1CN(CCOC)C[C@@H](CO)O1	i	.	0	-15	4%	0
COc1cccc(CNC(=O)Cn2ncn3nc(-c4cccs4)cc3c2=O)c1	i	.	3	.	7%	.
c1cncc(-c2nc3cc4ccccc4cc3[nH]2)c1	i	-12%	0	-84*	54%	-10
COc1ccc(CCNC(=O)Cn2nc(C(=O)O)c3ccccc3c2=O)cc1OC	i	1%	-4	-5	.	-3
O=C(NNC1=C(C(=O)C(F)(F)F)CCC1)c1ccccc1O	i	-11%	-2	82	-27%	?
Cc1ccc([C@H]2N[C@]3(CCCN(Cc4ccc(C(F)(F)F)cc4)C3=O)[C@H]3C(=O)N(C)C(=O)[C@@H]23)cc1	i	-3%	5	9	-10%	-22
Cc1cc(C)c(C#N)c(SC2CCCCC2=O)n1 (centres undefined)	i	-5%	2	37	0%	-25
Cc1ccccc1C(=O)N1CCN(c2ccc(NC(=O)c3cccc(OC(C)C)c3)cc2)CC1	i	10%	-3	-1	-7%	10
COc1cc(C(=O)NCC(c2ccccc2)N(C)C)ccc1OCc1c(C)noc1C (centres undefined)	i	-10%	-26	5	1%	-100*
C=CCC[C@@H](Cc1ccc(F)cc1)C(=O)OC[C@@H](NC(=O)[C@@H](CC=C)CC(=O)N[C@H](CO)Cc1ccccc1)C(C)(C)C	?	-7%	-16	12	0%	-63*
CCOCCCNC(=O)c1[nH]c2cc(OC)ccc2c1Sc1ccccc1	i	.	5	.	3%	.
COc1ccc(-c2nc3n(n2)C(=O)CC(c2ccc(Cl)cc2)S3)cc1 (centres undefined)	.	.	-4	.	.	.
O=C1c2ccccc2NC(c2cc(Cl)cc(Cl)c2O)N1Cc1cccnc1 (centres undefined)	i	2%	-8	33	-17%	-28
